# ± gives the standard deviation.
# Experiments:
# Conditions in all cases: modulator concentration 10 µM
# [1] = system: RAW-Dual (murine macrophage reporter line); assay: NF-kB reporter (SEAP) activity fold change vs agonist alone; higher = enhanced NF-kB activity
# Method in brief: (§1)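 Compound reached 10 μM final in each well by pin transfer, onto RAW-Dual murine macrophage reporter cells seeded at 50 000 per well in 384-well plates. After 1 hour at 37 °C, the cells were stimulated overnight with a PRR agonist. SEAP in the supernatant was read with QUANTI-Blue at 620 nm absorbance for NF-κB, and Lucia luciferase was read with QUANTI-Luc luminescence for IRF. Each signal was turned into fold change against the mean agonist-only control on the same plate, and two replicate plates were averaged with propagated errors.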
# [2] = system: RAW-Dual (murine macrophage reporter line); assay: IRF reporter (Lucia luciferase) activity fold change vs agonist alone; higher = enhanced IRF activity
# Method in brief: as §1
# [3] = system: RAW-Dual (murine macrophage reporter line); assay: viability score (confluency relative to resting cells, overnight) (fraction); higher = more viable, active = viable (0.7 or more)
# Method in brief: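 In 384-well plates, RAW-Dual macrophages received compound at a final 10 μM overnight. Two confluency masks were then made with IncuCyte software from IncuCyte images of all imaged wells. The viability score is defined as confluency relative to resting cells. Passing the cutoff required both masks to lie above 70% of resting cells.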
# [4] = agonist: CpG ODN 1826 0.5 ug/mL
SMILES,"NF-kB reporter [1, 4]",NF-kB reporter ([1]; agonist: LPS 0.1 ug/mL),NF-kB reporter ([1]; agonist: MPLA […]),IRF reporter ([2]; agonist: 3'3'-cGAMP 10 ug/mL),IRF reporter ([2]; agonist: LPS 0.1 ug/mL),IRF reporter ([2]; agonist: MPLA […]),viability score [3]
Cc1c(NC(=S)NC(=O)c2ccccc2[N+](=O)[O-])cccc1-c1nc2ccccc2o1,0.898 ± 0.074,1 ± 0.073,1.05 ± 0.11,0.649 ± 0.093,1.04 ± 0.15,1.07 ± 0.31,1 (active)
CCN(CC)c1ccc2cc(-c3nnc(NCc4ccc(F)cc4)s3)c(=O)oc2c1,1.08 ± 0.085,0.955 ± 0.059,0.906 ± 0.055,0.941 ± 0.035,1.08 ± 0.13,0.981 ± 0.085,1.01 (active)
CCn1cc(C(=O)O)c(=O)c2cc(F)c(N3CCN(C)CC3)cc21.CS(=O)(=O)O,1.12 ± 0.15,1.3 ± 0.22,0.938 ± 0.096,0.858 ± 0.037,1.45 ± 0.12,1.17 ± 0.11,0.986 (active)
Cn1ccc(C(=O)Nc2nc(C(C)(C)C)cs2)n1,0.805 ± 0.063,1 ± 0.082,1.19 ± 0.083,0.993 ± 0.055,1.31 ± 0.18,1.57 ± 0.44,0.675 (inactive)
COC(=O)C1=COC(OC2OC(CO)C(O)C(O)C2O)C2C1CC(O)C2C (centres undefined),1.04 ± 0.081,0.974 ± 0.099,0.994 ± 0.033,0.976 ± 0.063,0.946 ± 0.13,0.951 ± 0.24,0.998 (active)
O=C(c1ccccc1)c1ccc2n1CCC2C(=O)O (centres undefined),0.921 ± 0.13,1.09 ± 0.14,0.895 ± 0.073,0.94 ± 0.048,1.15 ± 0.26,1.04 ± 0.16,0.996 (active)
CC(C)(C)n1cnc2cc(N=Cc3ccc(Cl)cc3)ccc21,1.21 ± 0.14,1.01 ± 0.12,1.4 ± 0.055,0.888 ± 0.059,0.805 ± 0.048,0.996 ± 0.1,1 (active)
CC(=C(C#N)C(=O)NCc1ccccc1)N(C)C,0.808 ± 0.077,0.883 ± 0.1,1.08 ± 0.11,0.966 ± 0.045,1.22 ± 0.1,1.26 ± 0.17,1.02 (active)
Cc1ccc(NC(=O)C(C#N)=Cc2ccc(-c3cccc([N+](=O)[O-])c3)o2)cc1,1.07 ± 0.084,1.06 ± 0.094,0.904 ± 0.054,1 ± 0.076,1.46 ± 0.1,1.18 ± 0.14,1.01 (active)
CCCNS(=O)(=O)Nc1ncnc(OCCOc2ncc(Br)cn2)c1-c1ccc(Br)cc1,0.775 ± 0.21,0.995 ± 0.074,1.16 ± 0.1,0.417 ± 0.047,0.383 ± 0.083,0.465 ± 0.062,0.953 (active)
CN1CCC(OC(c2ccccc2)c2ccccc2)CC1.Cl,0.827 ± 0.31,1.17 ± 0.061,1.22 ± 0.087,0.638 ± 0.025,0.967 ± 0.19,1.08 ± 0.1,0.992 (active)
CC(C)NCC(O)COc1cccc2[nH]ccc12 (centres undefined) [Prestw-90],1.59 ± 0.38,0.968 ± 0.068,1.13 ± 0.13,1.01 ± 0.046,1.17 ± 0.13,1.17 ± 0.11,0.985 (active)
CC(NCCc1c[nH]c2ccccc12)=C1C(=O)c2ccccc2C1=O,0.972 ± 0.081,0.979 ± 0.11,1.15 ± 0.05,0.425 ± 0.027,0.989 ± 0.033,1.28 ± 0.11,0.991 (active)
CN(C)CCOC1=Cc2ccccc2Sc2ccc(Cl)cc21 [Prestw-1368],0.965 ± 0.077,0.97 ± 0.094,1.11 ± 0.039,0.772 ± 0.031,0.895 ± 0.061,0.761 ± 0.099,0.994 (active)
COc1ccc(CNCc2cccc3ccccc23)c(OC)c1,0.108 ± 0.013,0.586 ± 0.065,0.607 ± 0.063,0.968 ± 0.076,1.21 ± 0.12,1.36 ± 0.22,0.354 (inactive)
CCN1CCN(CC(O)COc2ccc(C(C)(C)C)cc2C(C)(C)C)CC1.Cl.Cl (centres undefined),0.72 ± 0.12,0.999 ± 0.08,2.1 ± 0.29,0.96 ± 0.052,1.24 ± 0.14,2.24 ± 0.24,0.25 (inactive)
O=C(O)CCCCCN1C(=O)c2ccccc2C1=O,0.968 ± 0.089,0.988 ± 0.074,1.04 ± 0.099,1.03 ± 0.034,1.35 ± 0.19,1.5 ± 0.23,1.03 (active)
Br.O=S(=O)(c1ccc(-c2csc(Nc3ccc(F)cc3)n2)cc1)N1CCOCC1,0.769 ± 0.068,0.989 ± 0.075,2.17 ± 0.15,0.768 ± 0.096,0.948 ± 0.054,1.55 ± 0.1,0.997 (active)
Cc1cc(OC2CN(C(=O)Cc3c[nH]c4ccccc34)C2)cc(=O)n1C1CC1,1.1 ± 0.055,1.1 ± 0.091,0.997 ± 0.11,1 ± 0.05,1.2 ± 0.076,1.23 ± 0.12,0.983 (active)
COc1cc(C2CC3CC2C(C)C3(C)C)ccc1O (centres undefined),0.638 ± 0.098,0.716 ± 0.052,0.773 ± 0.078,0.926 ± 0.031,1.01 ± 0.14,1.34 ± 0.22,1.01 (active)
CC(C)(CO)NC(=O)C(c1ccccc1)c1ccccc1,1.24 ± 0.14,0.961 ± 0.086,1 ± 0.041,0.937 ± 0.035,0.991 ± 0.051,0.896 ± 0.095,0.996 (active)
CC1=C(C(=O)Nc2cccc(C)n2)C(c2cccs2)C2=C(CC(C)(C)CC2=O)N1 (centres undefined),1.03 ± 0.18,1.09 ± 0.14,0.869 ± 0.069,0.913 ± 0.027,1.2 ± 0.12,1.25 ± 0.16,1 (active)
Nc1ccc(C=Cc2ccccc2)cc1,0.964 ± 0.097,0.776 ± 0.038,0.976 ± 0.034,0.174 ± 0.012,0.857 ± 0.089,0.719 ± 0.056,0.973 (active)
O=c1c2c([nH]c3c(-c4cccc5ccccc45)cnn13)CCCC2,1.02 ± 0.095,1.07 ± 0.067,0.913 ± 0.062,0.987 ± 0.027,1.47 ± 0.23,1.09 ± 0.2,1.01 (active)
C=CCc1ccc(O)c(OC)c1,1.05 ± 0.29,0.913 ± 0.095,1.14 ± 0.097,0.524 ± 0.019,1.05 ± 0.14,1.01 ± 0.12,0.659 (inactive)
COc1ccc(NC(=O)c2nn(-c3ccc(F)cc3)cc2OC)cc1OC,1.07 ± 0.12,1.14 ± 0.094,0.889 ± 0.04,0.976 ± 0.07,1.23 ± 0.12,1.13 ± 0.24,0.976 (active)
O=C(CCC(=O)NN=Cc1ccc(O)cc1)NN=Cc1ccc(O)cc1,0.915 ± 0.073,0.963 ± 0.062,0.947 ± 0.036,0.973 ± 0.12,0.974 ± 0.04,0.787 ± 0.085,1 (active)
